Screens as filed in PubChem BioAssay.
Sampled rows, rich in hits. Any-hit rate of the full collection: about 6%.
D1 PAM – human D1 dopamine receptor positive modulation; P21728; HEK293 TREx D1 cells, calcium flux, dopamine EC20 potentiation; potentiation, % at 10 µM; hit rate 0.036% among 360,000; in the data active means potentiation above about 30%; further: 0% is about no effect
Target sequence (P21728 whole entry, looked up): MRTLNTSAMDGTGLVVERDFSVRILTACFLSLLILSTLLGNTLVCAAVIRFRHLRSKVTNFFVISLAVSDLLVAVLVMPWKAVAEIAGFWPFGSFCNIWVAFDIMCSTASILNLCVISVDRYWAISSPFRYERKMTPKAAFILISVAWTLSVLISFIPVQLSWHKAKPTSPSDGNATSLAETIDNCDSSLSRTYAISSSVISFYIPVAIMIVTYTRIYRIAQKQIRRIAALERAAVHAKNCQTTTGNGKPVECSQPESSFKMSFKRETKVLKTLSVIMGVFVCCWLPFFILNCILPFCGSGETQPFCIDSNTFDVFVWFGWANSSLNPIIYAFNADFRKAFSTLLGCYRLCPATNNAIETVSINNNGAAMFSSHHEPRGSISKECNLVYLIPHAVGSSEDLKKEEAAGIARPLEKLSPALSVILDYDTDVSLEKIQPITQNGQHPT
DRD3 antagonist – D3 dopamine receptor (human) antagonism | P35462 | AID 652054 | D3R cells, DiscoveRx beta-arrestin luminescence, antagonist mode; active compounds read low | hit rate 2.5% among 360,000 | max response, negative = inhibition, %; in the data active means max response below about -50%; inconclusive means no clear call, values can overlap the other calls; further: on the % scale 0 is the no-effect control and ±100 the full control effect
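Cells plated overnight at 1500 cells/well, then exposed to library compounds with dopamine controls for 90 minutes at 37 degrees C. DiscoveRx reagent added for 30–60 minutes at room temperature; luminescence read, quantitative HTS format.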
D3 ag – D3 dopamine receptor (human) agonism; P35462; D3R DiscoveRx beta-arrestin cells, luminescence, 90 min; max activation, %; hit rate 0.58% among 410,000; AID 652048; in the data active means max activation above about 30%; further: 0% is about no effect
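Agonist mode: compounds and dopamine controls were applied to plated cells for 90 min at 37 degrees C after an overnight attachment at 1500 cells/well. Luminescent read-out followed 30 - 60 minutes at room temperature with DiscoveRx detection reagent.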
D1 antagonist – human D1 dopamine receptor antagonism | hit rate 3.2% among 360,000 | activity change, negative = inhibition, % at 10 µM | AID 504652 | HEK293 TREx D1 cells, calcium flux, dopamine EC80; active compounds read low; in the data active means activity change below about -30%; further: on the % scale 0 is the no-effect control and ±100 the full control effect
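Kinetic fluorescence of a calcium dye serves as the read-out. D1-expressing Hek293 Trex cells, induced overnight at 30 C, are exposed to compound for 180 s before an EC80 dopamine addition, then read 180 s further.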
D1 ag – activates the human D1 dopamine receptor. P21728. HEK293 T-REx D1 cells, calcium flux, agonist mode. AID 504660. hit rate 1% among 360,000. activation, % at 2 µM; in the data active means activation above about 30%; further: 0% is about no effect
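Inducible HEK293 T-REx D1 cells, force-coupled to calcium signalling, were plated at 4000 cells/well with tetracycline and held overnight at 30 C. After no-wash calcium dye loading, compound-evoked calcium rise over 180 s flagged agonists.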
BCR signal inh – chronic active BCR signaling inhibition; ABC-DLBCL IkBa-CBG/CBR reporter, luminescence ratio, 4 h; Potency, µM (top dose mostly 46.1 µM), inactives show at the top dose activity change, negative = inhibition, most hits filed as inhibitors; hit rate 0.05% among 340,000; AID 493014; active means well fitted inhibition curve with a large enough effect in the signal ratio, with a control signal flat, not every such curve was filed as active; inconclusive means small, poorly fitted or top-dose-only effect, or effect the other way, or a change in a side signal; the % refers to the signal ratio;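 further: potency means the concentration at half of the fitted maximal effect; plate controls were basal doxycycline-induced cells for no effect and cells given 10 µM MG132 for full effect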
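TMD8 ABC-DLBCL cells carrying doxycycline-inducible green luciferase fused to IkappaBalpha plus unfused red luciferase were exposed to compounds (up to 46 uM) for 4 hrs at 37C. Activity came from the overlap-corrected green/red luminescence ratio.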
An asterisk follows results filed as active.

Screening O=C(CCN1C(=O)C2C3C=CC(C3)C2C1=O)N1CCN(c2ccccc2F)CC1 (centres undefined) returned D1 PAM 3, DRD3 antagonist 17, D3 ag 2, D1 antagonist -9, D1 ag 3 and BCR signal inh inconclusive.
Cc1ccc2nc(/C(C#N)=C\c3cc(C)n(-c4cccc([N+](=O)[O-])c4)c3C)[nH]c2c1 was read as D1 PAM -2, DRD3 antagonist -53*, D3 ag -62, D1 antagonist 4, D1 ag 0 and BCR signal inh inconclusive.
`Cn1c(=O)c2c(-c3ccccc3)n3c(c2n(C)c1=O)C(c1ccco1)Nc1ccccc1-3` (centres undefined) gave D1 PAM 2, D3 ag -12, D1 antagonist -31* and D1 ag 1.
`COc1ccc(-c2csc(N(CCCN(C)C)C(=O)c3cccs3)n2)cc1` gave D1 PAM -15, DRD3 antagonist -58*, D3 ag -51, D1 antagonist -15, D1 ag 18 and BCR signal inh -17%.
Screening CCOc1ccc(/C=N/NC(=O)c2ccccc2C)cc1CN1CC2CC(C1)c1cccc(=O)n1C2 (centres undefined) returned D1 PAM -1, DRD3 antagonist 36, D3 ag -8, D1 ag -3 and BCR signal inh inconclusive.
For CCOC(=O)C1(C)CCCN1C(=O)c1snnc1C (centres undefined) the results were DRD3 antagonist -51* and D3 ag -5.
`O=C(O)c1cccc(OCCN2CCCC2=O)c1` gave D1 PAM -3, DRD3 antagonist 2, D3 ag 3, D1 antagonist -32*, D1 ag 6 and BCR signal inh 4%.
`Cc1ccc(NC(=O)CCc2c(C)nc3cc(-c4ccccc4)nn3c2C)cc1F` gave D1 PAM 1, D3 ag 1, D1 antagonist 0 and D1 ag 2.
Screening CCCCCCn1cc(CN2CC(N3CCSCC3)CS2(=O)=O)nn1 (centres undefined) returned DRD3 antagonist 0 and D3 ag 5.
Screening Cc1ccc(-c2nnn(C/C(N)=N/O)n2)cc1 returned D1 PAM -2, DRD3 antagonist 15, D3 ag 3, D1 antagonist -39*, D1 ag 6 and BCR signal inh 11%.
`CC(C)C[C@H](NC(=O)Nc1cccc(Cl)c1)C(=O)O` gave D1 PAM -3, DRD3 antagonist -10, D3 ag 4, D1 antagonist -7, D1 ag 3 and BCR signal inh 4%.
O=C(COC(=O)c1ccccc1Br)NCCN1C(=O)CSC1=O was read as D1 PAM -1, DRD3 antagonist 8, D3 ag 0, D1 antagonist -2, D1 ag -2 and BCR signal inh -7%.
Cc1ccc2nc3c(cc(C(=O)NCC4CCCO4)c(=N)n3C(C)C)c(=O)n2c1 (centres undefined) was read as D1 PAM 0, D3 ag 0, D1 antagonist 11 and D1 ag -3.
CC1=C(C)C(=O)C(C(CCCCCC(=O)O)c2ccccc2)=C(C)C1=O (centres undefined) was read as D3 ag 2.
For C=CCNC(=O)c1ccc(CN2CCC(Cc3ccccc3)CC2)cc1 the results were D1 PAM -12, DRD3 antagonist inconclusive, D3 ag -26, D1 antagonist -58*, D1 ag 6 and BCR signal inh -7%.
`Cc1cccc(/C=C(\c2nc3ccccc3[nH]2)S(=O)(=O)c2ccccc2)c1` gave D1 PAM -2, DRD3 antagonist -62*, D3 ag -16, D1 antagonist -2, D1 ag 11 and BCR signal inh inconclusive.
